# From PubChem BioAssay
# An excerpt weighted towards active compounds, which were near 14% of everything screened.
# Lassa entry inh: qHTS for Inhibitors of binding or entry into cells for Lassa Virus | Lassa virus pseudotype entry inhibition, cell reporter | Potency, µM (doses to about 37.9 µM), without a hit: at the highest dose activity change, negative = inhibition, most hits filed as inhibitors | 1.2% of 300,000 active; calls by dose curve; tested in HEK293 cells; further: potency means the concentration at half of the fitted maximal effect; nearly all actives have a fitted effect of over 50% in size
# HCV inhibitor: qHTS Assay for Inhibitors of Hepatitis C Virus (HCV) | Potency, µM (series often up to 41.8 µM), for inactives: at the top dose activity change, negative = inhibition, actives largely listed as inhibitors | AID 651820, 2012 | 3.4% of 340,000 active | Huh7.5.1 HCVcc-Cre infection, luciferase reporter, 44 h; further: potency means the concentration at half of the fitted maximal effect
#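 1,000 cells/well; 4 h culture; + compound; + HCVcc-Cre (~0.5 moi); 44 h; luciferase substrate, RT 15 min; read 15 sec.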
# Pf growth 48h: Primary qHTS for delayed death inhibitors of the malarial parasite plastid, 48 hour incubation; P. falciparum luciferase growth in erythrocytes, 48 h; 5.9% of 310,000 active; Potency, µM (highest dose often 28.7 µM), inactives show top-dose activity change, negative = inhibition, hits mostly inhibitors; further: potency means the concentration at half of the fitted maximal effect
#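 Compounds are pin-transferred into medium, infected erythrocytes (2% hematocrit, 0.1% parasitemia final) are added, and plates sit one parasite generation at 37 C in 5% CO2. Detection reagent is then added and luminescence measured.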
# Marburg entry inh: qHTS for inhibitors of binding or entry into cells for Marburg Virus; Marburg virus pseudotyped entry inhibition, cell reporter; Potency, µM (series often up to 37.8 µM), for inactives: top-dose activity change, negative = inhibition, most hits filed as inhibitors; 1.8% of 300,000 active; calls by dose curve; tested in HEK293 cells; further: potency means the concentration at half of the fitted maximal effect
# Pf growth 96h: Primary qHTS for delayed death inhibitors of the malarial parasite plastid, 96 hour incubation; P. falciparum luciferase reporter growth, 96 h; Potency, µM (titrated, usually from 28.7 µM), inactives show at the highest dose activity change, negative = inhibition, hits mostly inhibitors; 6.9% of 320,000 active; further: potency means the concentration at half of the fitted maximal effect
#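 Readout is luminescence from an integrated firefly luciferase in P. falciparum. Red cells, 2% hematocrit and 0.05% parasitemia final, were cultured with compound through two parasite generations (96 hours) at 37 C, 5% CO2.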
# HCMV antiviral: qHTS Assay for inhibitors of the human cytomegalovirus (HCMV) | HFF cells, HCMV-luciferase reporter, 72 h; active compounds read low | activity change, negative = inhibition, % at 57.5 µM | 4.5% of 410,000 active; in the data active means activity change below about -60%; inconclusive means no clear call, values can overlap the other calls; inactive means above about -39%
#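 Human foreskin fibroblasts infected with luciferase-reporter HCMV at MOI 1 PFU/cell, compounds at two doses. Luciferase measured 72 h post infection; normalized to buffer-only basal and Salinomycin (10uM) controls.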
# * marks the source's active call; other numbers are inactive results; ? = inconclusive; · = no result given; [ ] = remark or other dose. Unless noted, the call rests on the fitted dose curve; in most records, active means well fitted inhibition curve with a large enough effect; inconclusive means small, poorly fitted or top-dose-only effect, or another doubt; inactive means no such curve, though single readings can be large or run the other way. On the % scale 0 is the no-effect control and ±100 the full control effect.
SMILES,Lassa entry inh,HCV inhibitor,Pf growth 48h,Marburg entry inh,Pf growth 96h,HCMV antiviral
CCC(Sc1nc2ncccc2[nH]1)C(=O)Nc1ccccc1F (stereo not drawn),16%[46.1 µM],·,·,·,·,8
CCn1c(SCC(=O)NC2CC2)nnc1-c1ccc(OC)cc1,0%,·,12%,5%,-39%,15
CCn1c(/C=C/c2ccccc2Cl)nc2ccccc2c1=O,3%[46.1 µM],-18%,1.9µM*,14%[46.1 µM],1.7µM*,-79*
CCOC(=O)/C=C/C(=O)Nc1ccccc1-c1ccccc1NC(=O)/C=C/C(=O)OCC,13µM*,13µM*,4.7µM*,?,?,-98*
Clc1ccc(Nc2ncnc3ccc(Br)cc23)cc1,-23%,?,7.4µM*,?,4.1µM*,-83*
CCc1nc2c(OCc3ccccc3)cccn2c1N(C)C(C)=O,·,·,·,·,·,-35
CC(C)(C)OC(=O)N[C@H](Cc1ccccc1)C(=O)N1CCC[C@@H]1C(=O)O,·,13%,5%,·,31%,-80*
Cc1ccc(OC(=O)c2cc(-c3ccc4c(c3)OCCO4)on2)cc1C,16%[46.1 µM],·,·,0%[46.1 µM],·,5
CSc1ccccc1NC(=O)Nc1cccc2ccccc12,·,-6%,-4%,·,1%,11
COc1ccccc1CNC(=O)CCCCn1c(=O)c2ccccc2n(Cc2ccccc2C)c1=O,4%[46.1 µM],·,·,-9%[46.1 µM],·,5
CCOC(=O)c1ccc(N2C(=O)c3[nH]nc(-c4ccccc4)c3C2c2cccs2)cc1 (stereo not drawn),?,·,·,?,·,-98*
O=c1cc(CN2CCC(Cc3ccccc3)CC2)nc2sccn12,-10%[46.1 µM],-11%,1%,22%[46.1 µM],?,1
CN(C)CCCN1c2ccc(O)cc2Sc2ccc(Cl)cc21,·,·,·,·,·,-36
Cc1ccc(CN2C(=O)C(Cc3ccccc3)Nc3ncnc(N4CCCCC4)c32)cc1 (stereo not drawn),·,?,1.7µM*,·,4.7µM*,-13
COCCOc1ccc(C(F)(F)F)cc1NC(=O)COC(=O)c1ccc(N2CCCC2=O)cc1,-4%,1%,·,-22%,·,-16
O=c1oc2ccccc2c(N2CCCCC2)c1[N+](=O)[O-],3%,11%,-3%,5%,33%,28
c1ccc(-c2cn3ccccc3n2)cc1,-16%[46.1 µM],2%,·,11µM*,·,94
COc1cc(C)nc(N2CCC(C(N)=O)CC2)n1,-1%,4%,9%,23%,9.3µM*,10
CCOc1cc2nc(-c3ccc(OC)c(OC)c3)nc(NCCCN3CCOCC3)c2cc1OC,?,?,·,?,0.074µM*,54
O=C(/C=C/c1ccccc1)c1ccc(NC2=NCCCS2)cc1,-2%,-3%,27%,?,-24%,10
O=C(Cn1ncc2c(=O)oc3ccccc3c21)NCC1COc2ccccc2O1 (stereo not drawn),·,8%,·,0%,1.9µM*,9
Cc1cccc(CSc2nnc3c(n2)[nH]c2ccccc23)c1,·,-21%,1.5µM*,·,1.9µM*,-4
COc1ccc(C2=NS(=O)(=O)N(C)C(C(=O)Nc3ccc(OC(F)(F)F)cc3)=C2)cc1,0%[46.1 µM],·,·,3%[46.1 µM],·,10
CCCc1nc2c(=O)n(C)c(=O)nc-2n(C)n1,1µM*,2.5µM*,5.2µM*,?,-1%,-99*
COc1ccc2cc(C(=O)CS(=O)(=O)c3ccc(Cl)cc3)c(=O)oc2c1,·,·,·,·,·,-10
SMILES,Lassa entry inh,HCV inhibitor,Pf growth 48h,Marburg entry inh,Pf growth 96h,HCMV antiviral
COc1ccc2c(c1)cc1n2CCN2CCCN=C12,?,-12%,12%,-7%,-19%,-29
O=C(CCNS(=O)(=O)c1ccc2c(c1)CCCC(=O)N2)NCc1ccc(Cl)cc1,5%[46.1 µM],·,·,·,·,-7
CCN(CC)NC(=O)Nc1ccccc1,-15%[46.1 µM],10%,10%,6%[46.1 µM],-11%,6
COc1ccc(S(=O)(=O)N2CCC(n3cnc4ccccc43)CC2)cc1,-22%,-2%,-27%,2%[46.1 µM],-57%,9
COc1cccc(CN(C(=O)Cc2c[nH]c3ccccc23)C(C(=O)NC2CCCCC2)c2cccs2)c1 (stereo not drawn),7%,?,9.3µM*,10%,12µM*,-37
COc1ccc(/C=C\C(=O)c2c(O)ccc3c(C)cc(=O)oc23)cc1,-26%,-11%,?,-3%,·,?
COc1ccc(NS(=O)(=O)c2cc(NC(=O)Cc3n[nH]c(=O)c4ccccc34)ccc2OC)cc1,-6%,?,·,24%,·,0
COc1ccc(NC(=O)CN2C(=O)c3ccccc3Sc3ccc(C(=O)N4CCOCC4)cc32)c(OC)c1,?,-9%,10µM*,-1%[46.1 µM],-14%,1
Cn1c(CNc2nc(-c3ccccc3)cs2)nnc1SCC(=O)OC1CCCCC1,-2%,-12%,2.3µM*,-9%,?,-16
CCOC(=O)/C(C#N)=C/c1c(N2CCCCCC2)nc2ccccn2c1=O,·,?,?,·,?,-37
CC(=O)c1ccc(Nc2nc(N3CCOCC3)nc(N3CCOCC3)n2)cc1,·,-12%,-4%,·,-23%,105
Cc1cc(-c2ccco2)n(CC(=O)O)n1,2%,11%,25%,11%,6.6µM*,28
COc1cccc(/C=N/Nc2ccc([N+](=O)[O-])cn2)c1O,?,1.1µM*,?,?,?,-98*
Oc1ccc(Nc2nc(N3CCCC3)c3ccccc3n2)cc1,?,?,0.47µM*,11µM*,7%,-66*
CC(=O)Nc1ccc(Nc2nc(C)nc3c2oc2ccccc23)cc1,?,?,?,?,-9%,21
COc1cc(S(=O)(=O)N(Cc2cccs2)CC2CCCO2)ccc1-n1cnnn1 (stereo not drawn),-1%,-18%,-18%,0%,4.1µM*,-8
Cc1ccc([N+](=O)[O-])cc1N/C=C/C(=O)c1ccco1,12µM*,6.3µM*,32%,?,64%,-11
COc1ccc(NC(=O)c2oc3ccc(S(=O)(=O)N(C)C4CCCCC4)cc3c2C)cc1Cl,12%[46.1 µM],·,·,·,·,-77*
CC1=C(C#N)C(c2ccccc2)C2=C(N1)c1ccccc1C2=O (stereo not drawn),?,?,?,?,15µM*,-71*
